Assay outcomes (PubChem BioAssay)
nsP2pro primary: CHIKV nsP2 protease inhibition, primary qHTS. FRET peptide cleavage, nsP2pro, fluorescence 1 h. 31,000 compounds, 1.1% hits. Potency, µM (titrated, usually from 24.9 µM), for inactives: at the highest dose activity change, negative = inhibition, usual class: inhibitors. AID 1964107; calls by dose curve; further: nearly all actives have a fitted effect of over 60% in size
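FRET cleavage of 2.5 uM peptide 2 by 150 nM CHIKV protease domain at pH 8.0 (Tris, Tween 20). Compounds at 7 concentrations (up to 25 uM) preincubated 15 min. Fluorescence read after 1 h at room temperature.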
* hit, by the source's call; i = inactive; ! = not confirmed by another sample; [ ] = another dose, or the depositor's remark. The sample as a whole holds a higher share of hits than the screen did. On the % scale 0 is the no-effect control and ±100 the full control effect; potency means the concentration at half of the fitted maximal effect.

SMILES | nsP2pro primary
COc1ccc(-c2cc(=S)ss2)cc1 | 11.1µM*
COc1ccc(CNc2nc(N3CCCC3CO)ncc2C(=O)NCc2ncccn2)cc1Cl (stereo not drawn) | 0.7%
Cc1cc(-c2nc(C(=O)Nc3cn(C4CCOCC4)nc3C(N)=O)co2)ccn1 | 11.2%
CN(C)C(=O)N1CCC2(CC1)CC(c1cccc(C(F)(F)F)c1)=NO2 | -0.2%
Nc1c(Br)cc(Br)cc1CNC1CCC(O)CC1 (stereo not drawn) | 7.1%
O=C(C1CCCC1)N1CC2(CCN(Cc3ccc(Cl)cc3)C2)Cc2ccccc21 (stereo not drawn) | -2.1%
COc1ccc2nc(S(=O)Cc3ncc(C)c(OC)c3C)[nH]c2c1 (stereo not drawn) | 10µM*!
Cc1nn(-c2ccc(F)cc2)c(C)c1[C@@H]1C=C[C@@H](NCc2ccc(C(C)C)cc2)C1 | 28.6%[39.2 µM]
O=C(Nc1ccc(F)nc1)Nc1nnc(-c2ccncc2)s1 | 4.3%
COCC(=O)N1c2nc(C(C)C)nn2C2(CCCCC2)[C@@H]2CCCC[C@@H]21 | 11.2µM*
C[C@@H](Nc1ncnc2[nH]c(-c3ccc(O)cc3)cc12)c1ccccc1 | 44.1%
C[C@@H](OC(=O)/C=C/c1ccc(O)cc1)C1=C[C@]2(C=C[C@@H]3C(C(=O)O)=CO[C@@H](O[C@@H]4O[C@H](CO[C@@H]5O[C@H](CO)[C@@H](O)[C@H](O)[C@H]5O)[C@@H](O)[C@H](O)[C@H]4O)[C@@H]32)OC1=O | 20.8%[10 µM]
Cc1ccc(S(=O)(=O)Nc2cnccc2C(=O)Nc2nc(-c3cccc(Cl)c3)cs2)cc1 | i
CN1C(=O)c2ccccc2-n2c(nc3ccccc3c2=O)[C@@]12O[C@H]2c1ccccc1 | -3.6%
CCOC(=O)c1cnc2ccc(OCC)cc2c1N1CCN(c2ccccc2F)CC1 | -11.2%
Cc1cccc(-c2noc([C@@H]3Cc4nc[nH]c4CN3C(=O)C3CCCCC3)n2)c1 | 71.8%[39.2 µM]
COc1cccc(NC(=S)N2CCN(c3cc(C(F)(F)F)cc(C(F)(F)F)c3)CC2)n1 | -6.1%
Cc1ccc(C(=O)N2CCC(N3C(=O)c4c(c(C)nn4-c4ccccc4)C3C)CC2)cc1 (stereo not drawn) | i
Cc1csc(NC(=O)c2nc3c(o2)CCN(Cc2ccccc2F)CC3)n1 | 12.6µM*
O=C(c1ccc2c(c1)ncn2-c1cccc(C(F)(F)F)c1)N1CCCCC1 | -9.4%
O=C(NCc1ccc(Cl)cc1)c1ccc2nnc(-c3cc[nH]c3)n2c1 | 3.0%
O=C(O)c1ccc(-n2cccc2/C=C2\SC(=O)N(Cc3ccc(Cl)cc3)C2=O)cc1 | i
COc1cccc(CNc2ccc(S(=O)(=O)Nc3nccs3)cc2)c1 | i
Nc1nc(CC(=O)Nc2ccc(CCNC[C@H](O)c3ccccc3)cc2)cs1 | -5.3%
Oc1cc(O)c2c(c1)O[C@H](c1ccc(O)c(O)c1)[C@H](O)C2 | -0.1%
O=[S+]([O-])(Nc1ccccc1)c1ccc(NCc2cccc(C(F)(F)F)c2F)cc1 | i
